About 83,000 compounds went through this panel and 20% of them were active in at least one assay; those are over-represented in the sample as a whole.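 For each line, cells grew in 96-well plates with the test compound present at a single concentration for 48 hours.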 Unmarked numbers belong to inactive results. Active and inactive are the calls of the source. How the source made its calls: active means growth percent below 10; inactive means the rest.
These compounds were tested on K-562 leukemia (assay: NCI-60 one-dose screen, 48 h (100 = growth as untreated, 0 = no growth, -100 = all killed)). Settings: 10 µM unless noted.
For CC(=O)NNC(=O)c1sc(NC(C)=O)nc1C, the growth was 61.4%.
Compound Nc1ccc(S(=O)(=O)c2ccc(NO)cc2)cc1 has a growth of 91.8%.
For Cc1c(Cc2ccccc2)c(=O)oc2c(C)c(OCC(=O)n3nc(C#N)cc3N)ccc12, the growth was 102%.
In the case of NC(=O)CC(NC(=O)COc1ccc(Cl)cc1Cl)C(=O)O (stereo not given), the growth was 103%.
With CCCCCCCCC1OC1CCCCCCCC(=O)O (stereo not given) the growth was 116%.
With CC(=O)/C(=C/c1ccc(-c2ccccc2)cc1)C(=O)c1ccccc1 the growth was 64.2%.
COc1ccc(-c2nc(Nc3nc4ccccc4[nH]3)nc(N)c2C#N)cc1 was tested, and the growth was 97.2%.
CCC(CCCN1C(=O)c2ccccc2C1=O)Nc1cc(OC)cc2cccnc12 (stereo not given) gave a growth of 77.2%.
Compound CC(=O)OC1/C=C\CC/C=C\C1 (stereo not given) has a growth of 110%.
In the case of CCc1ccc(C(=Nc2ccc(N(C)C(=O)CN3CCN(C)CC3)cc2)c2c(O)[nH]c3ccc(C(=O)OC)cc23)cc1, the growth was -60.7% (active).
For c1ccc2[nH]c(-c3ccc(OCCCCCOc4ccc(-c5nc6ccccc6[nH]5)cc4)cc3)nc2c1, the growth was -13.8% (active).
For Oc1ccc(CN(Cc2ccc(C(F)(F)F)cc2)Cc2ccc(O)c3ncccc23)c2cccnc12, the growth was 8.17% (active).
For COc1ccc2nc3cc(Cl)ccc3c(NCCCNC(C)=O)c2c1, the growth was 23.9%.
Work on O=C(N/N=C\c1ccc(Cl)cc1)C(=O)N/N=C\c1ccc(Cl)cc1 yielded a growth of 95.2%.
Cc1nc2c(nnn2-c2ccccc2)c2nc(-c3ccccc3)oc(=O)c12 was tested, and the growth was 106%.
In the case of COC(=O)c1ccc2[nH]c(O)c(C(=Nc3ccc(N(C)C(=O)CN4CCN(C)CC4)cc3)c3ccc(N)cc3)c2c1, the growth was 14%.
In the case of Cc1nc(N)sc1C(=O)NCCO, the growth was 145%.
Work on CC(=O)Nc1nc(C)c(C(=O)N/N=C/N2CCOCC2)s1 yielded a growth of 174%.
With O=C(O)CC1Cc2ccccc2C1C(=O)O (stereo not given) the growth was 91.5%.
In the case of Cc1ccc2c(c1)C(=O)CCS2, the growth was 114%.
With CCC(C)(C)c1ccc(OCCCCCCN2CCNCC2)cc1 the growth was -29% (active).
With c1ccc(Nc2ccccn2)cc1 the growth was 89.5%.
Brc1ccc(-c2nc3ccccc3s2)cc1 was tested, and the growth was 96.2%.
Compound O=C1/C(=N\c2cc(=O)[nH]n2S(=O)(=O)c2ccccc2)Nc2ccccc21 has a growth of 98.7%.
In the case of CCCC(C)c1cc(Cc2cc(Cl)cc(Cl)c2O)c(O)c(Cc2cc(Cl)cc(Cl)c2O)c1 (stereo not given), the growth was 7.77% (active).
For c1ccc(Nc2ncc3c(n2)-c2cccn2CC3)cc1, the growth was 96.6%.
CC1=C(C)C(=O)C(C(C)C2=C(C)C(=O)C(C)=C(C)C2=O)=C(C)C1=O was tested, and the growth was 37.5%.
C=CCSc1nnc(COc2ccc3c(C)c(Cc4ccccc4)c(=O)oc3c2C)o1 gave a growth of 96.2%.
CCOc1nc(-c2ccccc2)cc2c(O)c(C(=O)N/N=C/c3ccccc3O)[nH]c(=O)c12 was tested, and the growth was 115%.
With CC(=O)Nc1nc(C)c(C(=O)NNC(=O)Nc2ccccc2)s1 the growth was 114%.
In the case of c1cc[c]([Bi]([c]2ccccc2)[c]2ccccc2)cc1, the growth was 105%.
COc1cc(NC(=O)CSc2nc3ccc(Cl)cc3c(=O)n2-c2ccc(F)cc2)cc(OC)c1OC showed a growth of 80.5%.
CC(=O)Nc1nc(C)c(C(=O)NN)s1 was tested, and the growth was 67.3%.
COC(=O)C(C)[C@H]1CC[C@@H]2[C@]1(C)CC=C1[C@]23C=C[C@]2(C[C@@H](OC(C)=O)CC[C@]12C)C(C(=O)OC)C3C(=O)OC (stereo not given in full) was tested, and the growth was 48.8%.
Compound Cc1nc2c(nnn2-c2ccccc2)c2nc(-c3ccc(Cl)cc3)oc(=O)c12 has a growth of 112%.
CCCCCCCCC/C(=N\NC(=O)c1ccncc1)c1ccc(O)c(O)c1O showed a growth of 15.1%.
CNCCCNCCCCNCCCN1C(=O)c2ccc3c4c(ccc(c24)C1=O)C(=O)N(CCCNCc1ccccc1OC)C3=O was tested, and the growth was 20.2%.
Cc1nc(NC(=S)Nc2ccc(F)cc2)sc1C(=O)NNC(=S)Nc1ccc(F)cc1 showed a growth of 51.4%.
In the case of CCOc1ccc(/C=N/NC(=O)c2cccc3ccccc23)cc1OCC, the growth was 80.7%.
For O=C(/C=C/c1ccc(Br)cc1)c1ccccc1, the growth was 59.4%.

— PubChem BioAssay (NCI)
